Assay results from PubChem BioAssay AID1159580 (chemical genetic matrix, 2015).
Values joined by “and” are separate entries in the source; they are usually repeats but may differ in a detail not shown here. Identical values can stand only once. Hit rate of the full screen: of about 5,500 compounds, about 2,000 (36%) were called active. Not shown: some 18% with an inconclusive outcome. Cut-off read from the data, not from the text of the source: active = normalized growth mostly below about 0.91 (no sharp cut-off); inconclusive = no clear call, values can overlap the other calls; inactive = mostly above about 0.92. This is one part of the list.

Test: chemical genetic growth profiling, strain panel (AID 1159580);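 note: tested at 20 µM; growth read once vehicle control cultures reached saturation at 30 °C; 1 = growth at the plate median or of vehicle wells; lower values mean less growth of the strain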
Conditions: growth OD
[1] = S. cerevisiae deletion strains, locus YBR229C, strain ROT2, stronger effect = lower value
[2] = S. cerevisiae deletion strains, locus YCL061C, strain MRC1, stronger effect = lower value
[3] = S. cerevisiae deletion strains, locus YDL101C, strain DUN1, stronger effect = lower value
[4] = S. cerevisiae deletion strains, locus YDL134C, strain PPH21, stronger effect = lower value
[5] = S. cerevisiae deletion strains, locus YDR150W, strain NUM1, stronger effect = lower value
[6] = S. cerevisiae deletion strains, locus YEL061C, strain CIN8, stronger effect = lower value
[7] = S. cerevisiae deletion strains, locus YGR078C, strain PAC10, stronger effect = lower value
[8] = S. cerevisiae deletion strains, locus YHR030C, strain SLT2, stronger effect = lower value
[9] = S. cerevisiae deletion strains, locus YHR087W, strain rtc3, stronger effect = lower value
[10] = S. cerevisiae deletion strains, locus YJR043C, strain POL32, stronger effect = lower value
[11] = S. cerevisiae deletion strains, locus YJR075W, strain HOC1, stronger effect = lower value
[12] = S. cerevisiae deletion strains, locus YLR039C, strain RIC1, stronger effect = lower value
[13] = S. cerevisiae deletion strains, locus YLR058C, strain SHM2 (second series), stronger effect = lower value
[14] = S. cerevisiae deletion strains, locus YLR085C, strain ARP6, stronger effect = lower value
[15] = S. cerevisiae deletion strains, locus YLR262C, strain YPT6, stronger effect = lower value
[16] = S. cerevisiae deletion strains, locus YML094W, strain GIM5, stronger effect = lower value
[17] = S. cerevisiae deletion strains, locus YMR219W, strain ESC1, stronger effect = lower value
[18] = S. cerevisiae deletion strains, locus YMR263W, strain SAP30, stronger effect = lower value
[19] = S. cerevisiae deletion strains, locus YMR307W, strain GAS1, stronger effect = lower value
[20] = S. cerevisiae deletion strains, locus YNL153C, strain GIM3, stronger effect = lower value
[21] = S. cerevisiae deletion strains, locus YNL298W, strain CLA4 (second series), stronger effect = lower value
[22] = S. cerevisiae deletion strains, locus YNL322C, strain KRE1, stronger effect = lower value
[23] = S. cerevisiae deletion strains, locus YNR030W, strain Alg12, stronger effect = lower value
[24] = S. cerevisiae deletion strains, locus YPL055C, strain LGE1, stronger effect = lower value
[25] = S. cerevisiae deletion strains, locus YPL241C, strain CIN2, stronger effect = lower value
[26] = S. cerevisiae deletion strains, locus YPR135W, strain CTF4, stronger effect = lower value

Measured: normalized growth

COc1ccc(-c2c(C(=O)O)sc(SC)c2C#N)cc1
inactive: S. cerevisiae deletion strains, locus YAL013W, strain DEP1, stronger effect = lower value 0.996 | [1] 0.998 | [2] 0.989 | [3] 1.01 | [4] 1.01 | [5] 1.07 | [6] 1.01 | [7] 1.01 | S. cerevisiae deletion strains, locus YGR229C, strain SMI1, stronger effect = lower value 1 | [8] 1.01 | [9] 0.997 | [10] 0.981 | [11] 1.01 | S. cerevisiae deletion strains, locus YKL190W, strain CNB1, stronger effect = lower value 1.01 | [12] 1.03 | [13] 0.994 | [14] 1.05 | [15] 1.04 | [16] 1.02 | [17] 1 | [18] 1.04 | [19] 1.06 | [20] 0.992 | [21] 1 | [22] 1 | [23] 1.01 | [24] 1.1 | [25] 1.01 | [26] 0.964

CSc1sc(-c2ccn[nH]2)c(-c2ccccc2)c1C#N
inactive: S. cerevisiae deletion strains, locus YAR019C, strain CDC15, stronger effect = lower value 0.982 | S. cerevisiae deletion strains, locus YBL105C, strain PKC1, stronger effect = lower value 0.981 | S. cerevisiae deletion strains, locus YBR135W, strain CKS1, stronger effect = lower value 0.975 | S. cerevisiae deletion strains, locus YBR136W, strain MEC1, stronger effect = lower value 0.975 | S. cerevisiae deletion strains, locus YBR160W, strain CDC28, stronger effect = lower value 0.992 | [1] 0.941 | [2] 0.981 | S. cerevisiae deletion strains, locus YDL017W, strain CDC7, stronger effect = lower value 0.994 | S. cerevisiae deletion strains, locus YDL028C, strain MPS1, stronger effect = lower value 0.983 | [3] 0.968 and 0.962 | S. cerevisiae deletion strains, locus YDL108W, strain KIN28, stronger effect = lower value 0.977 | S. cerevisiae deletion strains, locus YDL132W, strain cdc53, stronger effect = lower value 0.972 | S. cerevisiae deletion strains, locus YDL214C, strain PRR2, stronger effect = lower value 0.997 | S. cerevisiae deletion strains, locus YDR052C, strain DBF4, stronger effect = lower value 0.989 | S. cerevisiae deletion strains, locus YDR054C, strain cdc34, stronger effect = lower value 0.988 | [5] 0.974 | S. cerevisiae deletion strains, locus YDR226W, strain ADK1, stronger effect = lower value 0.976 | S. cerevisiae deletion strains, locus YDR477W, strain SNF1, stronger effect = lower value 0.984 | S. cerevisiae deletion strains, locus YER123W, strain YCK3, stronger effect = lower value 0.976 | S. cerevisiae deletion strains, locus YER133W, strain GLC7, stronger effect = lower value 0.987 | S. cerevisiae deletion strains, locus YFL009W, strain cdc4, stronger effect = lower value 0.97 | S. cerevisiae deletion strains, locus YFL029C, strain CAK1, stronger effect = lower value 0.975 | S. cerevisiae deletion strains, locus YFR003C, strain YPI1, stronger effect = lower value 0.976 | S. cerevisiae deletion strains, locus YFR019W, strain FAB1, stronger effect = lower value 0.973 | S. cerevisiae deletion strains, locus YFR028C, strain CDC14, stronger effect = lower value 0.974 | S. cerevisiae deletion strains, locus YGR040W, strain KSS1, stronger effect = lower value 0.998 | S. cerevisiae deletion strains, locus YGR052W, strain FMP48, stronger effect = lower value 0.998 | [7] 0.941 | S. cerevisiae deletion strains, locus YGR092W, strain DBF2, stronger effect = lower value 1 | S. cerevisiae deletion strains, locus YHR079C, strain IRE1, stronger effect = lower value 1.09 | S. cerevisiae deletion strains, locus YHR082C, strain KSP1, stronger effect = lower value 1.03 | [9] 0.914 | S. cerevisiae deletion strains, locus YHR205W, strain SCH9, stronger effect = lower value 0.997 | S. cerevisiae deletion strains, locus YIL147C, strain SLN1, stronger effect = lower value 0.979 | S. cerevisiae deletion strains, locus YJL095W, strain BCK1, stronger effect = lower value 0.974 | S. cerevisiae deletion strains, locus YJL128C, strain PBS2, stronger effect = lower value 0.957 | S. cerevisiae deletion strains, locus YJL157C, strain FAR1, stronger effect = lower value 0.986 | S. cerevisiae deletion strains, locus YJR016C, strain ILV3, stronger effect = lower value 0.978 | [10] 0.969 | S. cerevisiae deletion strains, locus YJR066W, strain TOR1 (second series), stronger effect = lower value 0.92 | S. cerevisiae deletion strains, locus YJR066W, strain TOR1, stronger effect = lower value 1.04 | [11] 0.944 | S. cerevisiae deletion strains, locus YKL048C, strain ELM1, stronger effect = lower value 0.984 | S. cerevisiae deletion strains, locus YKL067W, strain YNK1, stronger effect = lower value 0.992 | S. cerevisiae deletion strains, locus YKL101W, strain HSL1, stronger effect = lower value 0.976 | S. cerevisiae deletion strains, locus YKL193C, strain SDS22, stronger effect = lower value 0.983 | S. cerevisiae deletion strains, locus YKL203C, strain TOR2, stronger effect = lower value 1.04 | [12] 0.846 | [13] 0.975 | S. cerevisiae deletion strains, locus YLR133W, strain CKI1, stronger effect = lower value 0.968 | [15] 0.991 | S. cerevisiae deletion strains, locus YLR403W, strain SFP1, stronger effect = lower value 0.982 | S. cerevisiae deletion strains, locus YML070W, strain DAK1, stronger effect = lower value 0.984 | S. cerevisiae deletion strains, locus YMR001C, strain CDC5, stronger effect = lower value 0.993 | S. cerevisiae deletion strains, locus YMR205C, strain PFK2 (second series), stronger effect = lower value 0.97 | [17] 0.955 | [18] 0.939 | S. cerevisiae deletion strains, locus YMR277W, strain FCP1, stronger effect = lower value 0.984 | S. cerevisiae deletion strains, locus YNL006W, strain LST8, stronger effect = lower value 1 | S. cerevisiae deletion strains, locus YNL020C, strain ARK1, stronger effect = lower value 0.996 | [20] 0.979 | S. cerevisiae deletion strains, locus YNL161W, strain CBK1, stronger effect = lower value 0.991 | S. cerevisiae deletion strains, locus YNL183C, strain NPR1, stronger effect = lower value 1 | S. cerevisiae deletion strains, locus YNL207W, strain RIO2, stronger effect = lower value 0.96 | S. cerevisiae deletion strains, locus YNL222W, strain SSU72, stronger effect = lower value 0.977 | S. cerevisiae deletion strains, locus YNL307C, strain MCK1 (second series), stronger effect = lower value 1.01 | [22] 0.965 | S. cerevisiae deletion strains, locus YOL078W, strain AVO1, stronger effect = lower value 0.981 | S. cerevisiae deletion strains, locus YOL136C, strain PFK27, stronger effect = lower value 0.956 | S. cerevisiae deletion strains, locus YOR061W, strain CKA2, stronger effect = lower value 0.986 | S. cerevisiae deletion strains, locus YOR119C, strain RIO1, stronger effect = lower value 1.02 | S. cerevisiae deletion strains, locus YOR231W, strain MKK1, stronger effect = lower value 0.965 | S. cerevisiae deletion strains, locus YOR329C, strain SCD5, stronger effect = lower value 0.995 | S. cerevisiae deletion strains, locus YPL031C, strain PHO85, stronger effect = lower value 0.989 | [24] 0.875 | S. cerevisiae deletion strains, locus YPL153C, strain RAD53, stronger effect = lower value 0.971 | S. cerevisiae deletion strains, locus YPL204W, strain HRR25, stronger effect = lower value 0.958 | S. cerevisiae deletion strains, locus YPL209C, strain IPL1, stronger effect = lower value 0.978 | S. cerevisiae deletion strains, locus YPL256C, strain CLN2, stronger effect = lower value 1.04 | S. cerevisiae deletion strains, locus YPR025C, strain CCL1, stronger effect = lower value 0.989 | S. cerevisiae deletion strains, locus YPR106W, strain ISR1, stronger effect = lower value 0.986 | S. cerevisiae deletion strains, locus YPR111W, strain DBF20, stronger effect = lower value 0.954 | [26] 0.69 | S. cerevisiae deletion strains, strain NNK1, stronger effect = lower value 0.966 | S. cerevisiae deletion strains, strain TSCII, stronger effect = lower value 0.984
0.599 (active) and 1.06 (inactive): [8]
active: [4] 0.732 | [6] 0.827 | [14] 0.437 | S. cerevisiae deletion strains, locus YLR113W, strain HOG1, stronger effect = lower value 0.861 | [16] 0.789 | [19] 0.508 | [21] 0.735 | [23] 0.753 | [25] 0.758 | S. cerevisiae strains, strain wild type, stronger effect = lower value 0.911
